{
  "source": "PubChem BioAssay AID2685",
  "about": "(National Center for Advancing Translational Sciences (NCATS), 2010)",
  "note": "Among all 320,000 compounds or so, about 2,100 (0.66%) were called active. Not shown: some 53% with an inconclusive outcome. The call rests on the fitted dose curve; in most records, active means well fitted inhibition curve with a large enough effect in the signal ratio, with a control signal flat (not every such curve was filed as active); inconclusive means small, poorly fitted or top-dose-only effect, or effect the other way, or a change in a side signal; inactive means flat fitted curve, though single readings scatter; the % refers to the signal ratio. The entries come from a sample that favours actives as a whole. Potency means the concentration at half of the fitted maximal effect.",
  "data": [
    {"experiment": "qHTS Assay for Lipid Storage Modulators in Drosophila S3 Cells;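 on cell number change: cells counted by Cell Tracker Red CMTPX staining in the red channel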; on lipid storage change, negative = inhibition: on the % scale 0 is the no-effect control and ±100 the full control effect", "conditions": "BODIPY lipid droplet fluorescence, 18-24 h, cells fed with added oleic acid; cell number change: measured here: cell count max response; series mostly up to 46.1 µM; lipid storage change, negative = inhibition: at the top concentration", "how_it_was_run": "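Laser-scanning cytometry quantifies lipid droplet accumulation (500–530 nm total intensity; droplet/cell object ratio) in oleic acid-fed (400 uM added) Drosophila S3 cells treated with a concentration series. 20 uM Triacsin C defined 100% inhibition.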", "units": {"cell number change": "%"}, "values": [
      {"smiles": "O=C(N/N=C/c1ccc([N+](=O)[O-])o1)C(=O)Nc1ccc(C(=O)O)cc1", "lipid storage change, negative = inhibition": "13.1% (inactive)", "cell number change": 8.32},
      {"smiles": "C=CCN(C(=O)c1csnn1)C(C(=O)NC1CCCCC1)c1ccccc1F", "note": "(stereo not given)", "Potency": "13 µM (active)", "cell number change": 2.14},
      {"smiles": "CC(C)CCNC(=O)C1CCC(=O)N1CCc1ccccc1", "note": "(stereo not given)", "lipid storage change, negative = inhibition": "1.46% (inactive)", "cell number change": 19.8},
      {"smiles": "CCOC(=O)CSc1ccc(S(=O)(=O)N(CC)CC)cc1[N+](=O)[O-]", "lipid storage change, negative = inhibition": "5.13% (inactive)", "cell number change": 15.5},
      {"smiles": "C=CCN1C(=O)C2(OCCCO2)c2ccccc21", "lipid storage change, negative = inhibition": "-18.8% (inactive)", "cell number change": 7.72},
      {"smiles": "Cc1ccc(-n2ncc3c(=O)n(-c4ccc(C)c(C)c4)c(C)nc32)cc1", "lipid storage change, negative = inhibition": "20.1% (inactive)", "cell number change": -21},
      {"smiles": "COc1ccc(CCC(=O)Nc2cccc(S(=O)(=O)N(C)C)c2)cc1OC", "lipid storage change, negative = inhibition": "-18.4% (inactive)", "cell number change": 15.7},
      {"smiles": "Cc1cccc(C(=O)NCCC(=O)NCc2ccccc2F)c1", "lipid storage change, negative = inhibition": "-21.2% (inactive)", "cell number change": 10.5},
      {"smiles": "O=c1c(Cc2ccc(Cl)cc2)c(O)ccn1Cc1cccs1", "outcome": "inactive", "cell number change": 1.85},
      {"smiles": "CN1C/C(=C/c2ccncc2)C(=O)/C(=C/c2ccncc2)C1", "outcome": "inactive", "cell number change": 15.3},
      {"smiles": "CC1CCCN(S(=O)(=O)c2ccc(NC(=O)CNC3CCCC3)cc2)C1", "note": "(stereo not given)", "outcome": "inactive", "cell number change": -7.89},
      {"smiles": "Fc1ccc(F)c(CN2CCN(c3ncccn3)CC2)c1", "lipid storage change, negative = inhibition": "16.3% (inactive)", "cell number change": -0.405},
      {"smiles": "CCN(CC)CCCNC(=O)c1[nH]c(C)c(C(=O)NC2CCCCC2)c1C", "Potency": "25.9 µM (active)", "cell number change": -5.4},
      {"smiles": "Cc1nonc1C(=O)N/N=C/c1cc2c(cc1Br)OCO2", "lipid storage change, negative = inhibition": "-3.58% (inactive)", "cell number change": 13},
      {"smiles": "Cc1ccc(NC(=O)COC(=O)c2ccc(C)c(S(=O)(=O)N3CCOCC3)c2)cc1", "lipid storage change, negative = inhibition": "1.82% (inactive)", "cell number change": 6.4},
      {"smiles": "CC(=O)N1c2c(cc(Br)cc2S(=O)(=O)NCc2ccc3c(c2)OCO3)CC1C", "note": "(stereo not given)", "lipid storage change, negative = inhibition": "-20.4% (inactive)", "cell number change": -27.2},
      {"smiles": "COc1ccc(C2CC(c3ccccc3)=NN2C(=O)COC(=O)CNC(=O)c2ccccc2)cc1", "note": "(stereo not given)", "Potency": "14.6 µM (active)", "cell number change": 17},
      {"smiles": "COc1cc(NC(=O)CNc2ccc(Cl)c(S(=O)(=O)N3CCOCC3)c2)cc(OC)c1", "lipid storage change, negative = inhibition": "-3.31% (inactive)", "cell number change": -14.4},
      {"smiles": "COc1cc(NC(=S)NCc2cccnc2)cc(OC)c1OC", "outcome": "inactive", "cell number change": 5.48},
      {"smiles": "COCCNS(=O)(=O)c1ccc(-c2ccc(Cl)cc2)cc1", "lipid storage change, negative = inhibition": "-0.344% (inactive)", "cell number change": 8.47},
      {"smiles": "CC(=O)N[C@H](C(=O)N[C@@H](C)C(=O)N[C@H](C#N)CC(=O)O)C(C)C", "lipid storage change, negative = inhibition": "11.1% (inactive)", "cell number change": 8.31},
      {"smiles": "CCOCCCn1c(SCC(=O)NC(C)(C)C)nc2ccccc2c1=O", "lipid storage change, negative = inhibition": "29.5% (inactive)", "cell number change": -4.14},
      {"smiles": "COc1ccc(Cl)cc1C(=O)Nc1ccccc1N1CCCCC1", "lipid storage change, negative = inhibition": "24.2% (inactive)", "cell number change": 5.02},
      {"smiles": "CCOc1ccc(CN2CCC(=O)NC2=O)cc1", "outcome": "inactive", "cell number change": -4.82},
      {"smiles": "COc1cccc(CNC(=O)COc2cc3c(c4oc(=O)cc(C)c24)CCC(C)(C)O3)c1", "Potency": "1.3 µM (active)", "cell number change": -18.8},
      {"smiles": "COc1ccc(N2CCN(CC(=O)Nc3cc(C)on3)CC2)cc1", "lipid storage change, negative = inhibition": "7.12% (inactive)", "cell number change": 7.54},
      {"smiles": "Cc1ccc(C(=O)Nc2ccc(C(=O)N/N=C/c3cccnc3)cc2)cc1", "outcome": "inactive", "cell number change": 17.5},
      {"smiles": "CCOc1ccc(N(CC(=O)NCCSCc2ccccc2)S(C)(=O)=O)cc1", "lipid storage change, negative = inhibition": "-19.5% (inactive)", "cell number change": 10.5},
      {"smiles": "NC(=O)c1ccsc1NC(=O)COC(=O)COc1ccccc1F", "lipid storage change, negative = inhibition": "8.92% (inactive)", "cell number change": -3.04},
      {"smiles": "COC(=O)CSc1n[nH]c(=S)s1", "lipid storage change, negative = inhibition": "-3.44% (inactive)", "cell number change": -9.98},
      {"smiles": "Cc1cc(=O)[nH]c(SCC(=O)c2ccc3c(c2)NC(=O)CO3)n1", "lipid storage change, negative = inhibition": "1.83% (inactive)", "cell number change": 4.71},
      {"smiles": "Cc1cccc(OCCOCCN2CCOCC2)c1C", "lipid storage change, negative = inhibition": "4.65% (inactive)", "cell number change": 8.47},
      {"smiles": "CC1CCCCC1NC(=O)CN1C(=O)COc2ccccc21", "note": "(stereo not given)", "outcome": "inactive", "cell number change": -0.697},
      {"smiles": "Oc1ccc(/C=N/Nc2ccnc3cc(Cl)ccc23)c(O)c1", "Potency": "29.1 µM (active)", "cell number change": -19.7},
      {"smiles": "O=C1C(Cl)=C(Nc2ccc3cn[nH]c3c2)C(=O)c2ccccc21", "Potency": "5.8 µM (active)", "cell number change": -29.2},
      {"smiles": "O=C(O)c1ccc2nc(-c3ccccc3)c(-c3ccccc3)nc2c1", "lipid storage change, negative = inhibition": "-8.03% (inactive)", "cell number change": -2.52},
      {"smiles": "O=C(CCCCCNC(=O)c1ccccc1)N/N=C/c1ccccc1O", "Potency": "9.2 µM (active)", "cell number change": -19.4},
      {"smiles": "Cc1ccc(NC(=O)CCc2c(C)nn(-c3ccc(N4CCCCC4)nn3)c2C)cc1", "outcome": "inactive"},
      {"smiles": "CCO[C@@H]1OC(C(=O)N2CCN(Cc3ccc4c(c3)OCO4)CC2)=C[C@H](c2csc3ccccc23)[C@H]1CCCO", "lipid storage change, negative = inhibition": "1.93% (inactive)", "cell number change": -13},
      {"smiles": "CC(=O)NCCC(=O)Nc1nc(-c2cccs2)c(-c2cccs2)s1", "lipid storage change, negative = inhibition": "11.3% (inactive)", "cell number change": 13.4},
      {"smiles": "O=C(CN1C(=O)NC2(CCCC2)C1=O)Nc1cc(S(=O)(=O)N2CCOCC2)ccc1OCC(F)(F)F", "lipid storage change, negative = inhibition": "0.0733% (inactive)", "cell number change": 18},
      {"smiles": "CCN1C(=O)[C@H]2[C@@H](c3ccc(-c4ccc(OC)cc4)c(OC)c3)N3CCCC[C@@]3(C(=O)OC)[C@H]2C1=O", "Potency": "5.8 µM (active)", "cell number change": -0.765},
      {"smiles": "CC(=O)c1c(C)[nH]c(C(=O)Nc2ccc3c(c2)OCCO3)c1C", "outcome": "inactive", "cell number change": -13.3}
    ]}
  ]
}
